# Bioassay records deposited in PubChem by several laboratories.
# MazF activator: increases E. coli MazEF RNase cleavage of RNA. P0AE70. FAM/BHQ RNA-DNA oligo cleavage fluorescence, 5 h. activation, % at 20 µM. 0.32% of 350,000 active; in the data active means activation above about 50%
# Target sequence (P0AE70 whole entry, looked up): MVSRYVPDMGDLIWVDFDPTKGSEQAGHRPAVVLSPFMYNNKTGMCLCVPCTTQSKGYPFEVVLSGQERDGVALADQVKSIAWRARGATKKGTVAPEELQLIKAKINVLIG
# SSB-PriA inh: blocks PriA binding to SSB C-terminal tail; AlphaScreen SSBct-PriA binding, biotinylated peptide; inhibition, % at 33 µM; 0.6% of 430,000 active; AID 1272365; in the data active means inhibition mostly above about 37%, no sharp cut-off; inactive means mostly below about 20%;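 further: plate controls were negative control peptide for no effect and reference peptide for full effect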
# BoNT-A LC inh2: BoNT A light chain protease inhibition | multiplex microsphere protease substrate cleavage, flow cytometry | inhibition, % at 10 µM | 0.17% of 360,000 active | AID 588499; further: plate controls were buffer without enzyme for full effect and enzyme alone for no effect
# Anthrax LF inh2: inhibitors of Bacillus anthracis lethal factor protease; multiplex microsphere protease cleavage assay, LF; 0.12% of 360,000 active; P15917; inhibition, % at 10 µM; further: plate controls were buffer without enzyme for full effect and enzyme alone for no effect
# BoNT-F LC inh: blocks Botulinum neurotoxin F light chain protease; inhibition, % at 10 µM; 0.22% of 360,000 active; AID 588497; Multiplex microsphere protease cleavage assay, flow cytometry; in the data active means inhibition above about 35%, passing the limit was not always enough; inconclusive means no clear call, values can overlap the other calls; further: plate controls were buffer without enzyme for full effect and enzyme alone for no effect
# Autofluor counter: compound fluorescence in toxin protease inhibitor counterscreen; compound autofluorescence counterscreen, microsphere flow cytometry; active compounds read high; fluorescence intensity (concentration not given with the values); 3.1% of 360,000 active; AID 624483; in the data active means fluorescence intensity above about 16000; inconclusive means no clear call, values can overlap the other calls
# The depositor's hits bear a star; ? = inconclusive; . = no result given; + = active, no number. The list is not random: actives were taken first. Their share in the collection is about 3.3%. Unless noted, no stated cut-off is given here; in the data, active means inhibition above about 30%; inconclusive means no clear call, values can overlap the other calls; inactive means below that.
SMILES,MazF activator,SSB-PriA inh,BoNT-A LC inh2,Anthrax LF inh2,BoNT-F LC inh,Autofluor counter
Cc1cc(C)n(-c2nc3ccccc3nc2N2CCN(S(=O)(=O)c3ccc(F)c(C)c3)CC2)n1,-11.6,-12.8,24.1,11.4,12.2,7375
O=C(COc1ccc(Cl)cc1)Nc1ccccc1-c1nc2ccccc2[nH]c1=O,.,-4.0,.,.,.,.
CN(Cc1ccco1)S(=O)(=O)c1ccc(C(=O)Nc2nc3c(s2)COc2ccccc2-3)cc1,.,-16.0,.,.,.,.
COC1(C)CC2C(CC1OC(=O)c1cc([N+](=O)[O-])cc([N+](=O)[O-])c1)C2(C)C (configuration not stated),-8.1,73.8*,0.2,-0.8,3.0,2158
COc1ccc(NC(=S)NCc2ccccc2Cl)c(OC)c1,12.7,2.7,5.7,-26.5,-32.7,3290
CC(C)(C)c1cc(C(=O)N/N=C\c2ccccc2Cl)n[nH]1,.,-7.0,.,.,.,.
COc1ccccc1-c1cc(C(=O)NCc2ccc(F)cc2)no1,2.3,-17.2,2.4,-1.3,-2.1,16081
Cc1ccnc(NC(=O)CCc2c(C)nc3ncnn3c2C)c1,0.4,-8.0,0.6,-2.3,1.7,20457*
CCOC(=O)c1sc2cc([N+](=O)[O-])cc(SCC(C)C)c2c1N,16.8,10.1,31.5*,20.6,18.1,20038*
Cc1ccc(NC(=O)c2cn[nH]n2)c(Br)c1,.,-9.0,.,.,.,.
Cc1nn(C2CCS(=O)(=O)C2)c2nc(-c3ccco3)cc(C(=O)Nc3ccc4c(c3)OCCO4)c12 (configuration not stated),.,10.0,.,.,.,.
COCCn1c(SCC#N)nnc1-c1ccccc1,0.3,-3.6,0.1,-2.0,-5.9,10341
CC1Oc2ccccc2N(CC(=O)NCC2CCCO2)C1=O (configuration not stated),3.2,-16.4,0.4,0.4,1.8,23344*
Cn1c(=O)c2c(ncn2CC(=O)OCC(=O)NC2CCCc3ccccc32)n(C)c1=O (configuration not stated),2.5,-7.2,?,-3.7,-2.6,22870*
C[C@H](NC(=O)Nc1c[nH]c2ccccc12)c1ccccc1,.,3.0,.,.,.,.
Cc1snc(SCC(=O)c2ccc(Cl)cc2)c1C#N,6.9,-51.5,?,1.1,-1.9,22846*
Nc1c(C(=O)C2CC2)sc2nc(-c3cccs3)cc(C(F)(F)F)c12,+,-8.1,20.0,16.2,13.8,4416
COc1ccccc1Oc1cc(C#N)c(C#N)cc1-n1nnc2ccccc21,0.3,14.8,1.5,-7.6,2.5,22329*
COc1ccc(CC(NC(C)=O)C(=O)N2CCN(C(=O)Nc3ccc(Cl)cc3)CC2)cc1OC (configuration not stated),-8.0,-6.1,1.3,-7.6,-1.0,22516*
O=C(Nc1ccc(Cl)cc1)C(c1ccccc1)N(CCO)CCO (configuration not stated),2.8,14.7,-4.2,-2.7,-5.7,20747*
CCOC(=O)c1cc(N)cc([N+](=O)[O-])c1,1.4,14.2,-0.8,-2.0,-8.4,2374
CCCCn1c(O)c(C(C)=Nc2cccc(C(=O)O)c2)c(=O)[nH]c1=O,3.5,-9.8,?,0.0,0.0,21668*
O=C(C[n+]1cc(Br)cc2ccccc21)c1ccc(Cl)cc1,-10.6,0.5,103.8*,20.4,31.9,6803
O=C(Cc1cccs1)NNC(=O)c1cccn(Cc2ccc(F)cc2)c1=O,.,-2.0,.,.,.,.
CC(C)c1c(C(=O)Nc2nccs2)nnn1-c1cccc(C(F)(F)F)c1,.,2.0,.,.,.,.
SMILES,MazF activator,SSB-PriA inh,BoNT-A LC inh2,Anthrax LF inh2,BoNT-F LC inh,Autofluor counter
O=S(=O)(N/N=C1/CCCc2ccccc21)c1ccc(Br)cc1,-2.4,.,0.2,-1.4,-7.9,4563
COc1cccc(C=NNc2ccc([N+](=O)[O-])cn2)c1OC,-17.8,-0.3,0.6,-3.8,-13.0,4000
COc1cc(OC)cc(C(=O)NN2CCCCC2)c1,2.5,-12.6,-4.1,-0.6,-5.7,25088*
Cc1cc(Nc2ccc(F)cc2)nc(N)n1,4.9,4.9,0.1,0.8,-3.1,23182*
COc1ccc2c(c1)CCC1C2=NN(/C(C)=C/C(C)=O)C1c1cccc(F)c1 (configuration not stated),-11.5,-8.8,-25.2,6.2,24.2,62503*
CCn1c(=O)c(C(=O)Nc2ccccc2C)c(O)c2ccccc21,13.4,-1.4,?,1.3,6.1,22484*
Cc1cc2nc(N=C(N)NC(=O)C(C)C)nc(C)c2cc1C,.,-0.2,.,.,.,.
O=C(NCCCOc1cccc2cccnc12)c1ccc(=O)[nH]c1,.,-15.0,.,.,.,.
Cc1ccc2[nH]cc(C(=O)CN3CCN(c4ccccn4)CC3)c2c1,4.8,-7.0,1.4,-1.1,0.2,3676
O=C(CN1C(=O)NC2(CCOc3ccccc32)C1=O)Nc1nc(-c2ccccn2)cs1 (configuration not stated),.,111.0*,.,.,.,.
COc1cccc(C(=O)Nc2ncc3c(n2)CC(c2ccc(OC)cc2OC)CC3=O)c1 (configuration not stated),1.9,-7.4,?,-1.9,-0.9,24133*
N#C/C(=C/c1cccc(C(F)(F)F)c1)c1nc(CCN2C(=O)c3ccccc3C2=O)cs1,-2.3,-7.8,0.6,-2.9,-4.5,6068
COC(=O)c1nn2c(C(F)(F)F)cc(-c3ccc(Br)o3)nc2c1Br,111.0*,-5.7,2.3,-2.3,-5.9,10641
CSc1nc(N2CCOCC2)c2ccccc2n1,-7.8,-13.2,-0.8,-0.3,-0.3,23367*
Cc1nc(NC(=O)CN(C)c2nc3c(C)ccc(C)c3s2)sc1C,.,-11.0,.,.,.,.
CN1CCC(OC(=O)c2ccco2)CC1,4.6,-13.8,-0.7,-2.4,-1.1,4480
Cc1oc(C(=O)O)cc1COc1ccc2c3c(c(=O)oc2c1)CCC3,0.7,-1.2,?,-4.2,-4.4,20992*
COC(=O)c1ccc(C(=O)OC)c(NC(=O)c2cnc3n(c2=O)CCS3)c1,-5.1,-15.3,?,-0.6,2.8,16274*
CCCN(Cc1ccsc1)C(=O)NCc1cccc2ccccc12,.,-15.0,.,.,.,.
COc1cc(CNn2cnnc2)ccc1OCC(=O)NC1CCCCC1,-4.0,-13.5,-2.0,-3.6,-1.9,24056*
COC[C@@](C)(O)CNC(=O)c1ccc(OC(F)(F)F)cc1,.,-13.0,.,.,.,.
O=C1/C(=C/c2cccc([N+](=O)[O-])c2)CSc2ccc(Cl)cc21,-2.7,-0.6,?,29.7*,?,3778
Cn1cccc1-c1nc2ccc(NC(=O)c3ccccc3)cc2[nH]1,9.4,18.5,0.2,-7.8,-7.8,4892
C=CCn1c(O)c(C(CC)=Nc2ccccc2NC(=O)CC)c(=O)[nH]c1=O,-0.2,-16.5,?,-3.4,0.7,20357*
Cc1ccc(C)c(CC(=O)Nc2nnc(-c3ccno3)o2)c1,.,56.0*,.,.,.,.
SMILES,MazF activator,SSB-PriA inh,BoNT-A LC inh2,Anthrax LF inh2,BoNT-F LC inh,Autofluor counter
Cc1cc(C)n(CCO)c(=O)n1,1.5,-4.9,?,1.2,2.5,20285*
Cc1cc(C(=O)Nc2nnc(C(F)(F)F)s2)no1,4.9,0.2,0.4,0.8,-0.4,22963*
CN(C)c1ccc(NC(=O)CC2NCCNC2=O)cc1 (configuration not stated),5.7,-8.0,?,-6.6,1.7,21583*
Cn1cccc1Cc1nnc(SCC(=O)NCc2ccccc2)n1-c1ccc(F)cc1,8.7,2.3,-0.3,-7.4,-2.4,5706
CC(=O)Nc1ccc(S(=O)(=O)N(c2cccnc2)S(=O)(=O)c2ccc(NC(C)=O)cc2)cc1,2.3,-3.2,-2.3,-0.6,-6.0,23675*
COc1ccc(CCNS(=O)(=O)c2ccc3c(c2)CCCC3)cc1OC,2.5,-13.1,1.7,10.4,7.1,3461
Cc1cc(C(=O)CSc2nncn2C)c(C)n1-c1ccccc1,57.4*,7.9,-1.1,2.6,-4.2,2592
O=C(CN1C(=O)CCC1=O)Nc1nc(-c2ccccn2)cs1,-15.8,51.0*,-1.7,-3.6,-15.9,5523
